Sampled rows, rich in hits. Any-hit rate of the full collection: about 10%.
GLS inh: qHTS for Inhibitors of Glutaminase (GLS). Glutaminase kidney isoform, mitochondrial (Homo sapiens), O94925. GLS enzymatic activity, qHTS titration. Potency, µM (doses to about 45.5 µM), hits mostly inhibitors. actives 0.21% (n = 410,000). AID 624170, 2012
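hKGA in 45 mM KH2PO4 pH 8.2, 0.02% Tween-20 with pin-transferred compounds; 1 mM L-glutamine (stock) plus glutamate oxidase/HRP/Amplex Red coupling added. Fluorescence read initially and after 30 min at RT.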
BAZ2B inh: qHTS Assay for Inhibitors of BAZ2B; Potency, µM (doses to about 114 µM), hits mostly inhibitors; AID 504333, 2011; Bromodomain adjacent to zinc finger domain protein 2B (Homo sapiens), Q9UIF8; actives 4.4% (n = 360,000); AlphaScreen BAZ2B-H3K14Ac peptide displacement; also: nearly all actives have a fitted effect of over 60% in size
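BAZ2B 50 nM plus b-H3(5-23)K14Ac 50 nM, PBS pH 7.4/0.01% Tween-20, 30 min RT; compound added (max 110 uM), 30 min RT; streptavidin donor/Ni-chelate acceptor beads 10 ug/mL final, 20 min dark; AlphaScreen read.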
G9a block: qHTS Assay for Inhibitors of Histone Lysine Methyltransferase G9a; G9a H3K9 monomethylation, AlphaScreen, 2 h; Potency, µM (series often up to 102 µM), usual class: inhibitors; actives 8.8% (n = 350,000); AID 504332, 2011; also: nearly all actives have a fitted effect of over 75% in size
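Methyltransferase reactions run at room temperature for 2 h (20 nM enzyme, 500 nM biotin-H3K9 peptide, 20 uM SAM) after a 15 min compound preincubation; product detected by AlphaScreen beads and anti-H3K9me1 antibody.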
JMJD2A Tudor inh: qHTS Assay for Inhibitors of JMJD2A-Tudor Domain. Lysine-specific demethylase 4A (Homo sapiens), O75164. AlphaScreen JMJD2A-Tudor / H3K4me3 peptide binding. Potency, µM (doses to about 114 µM), actives largely listed as inhibitors. actives 4.4% (n = 390,000). AID 504339, 2011; also: nearly all actives have a fitted effect of over 50% in size
Target sequence (O75164 whole entry, looked up, the tested form may be a part): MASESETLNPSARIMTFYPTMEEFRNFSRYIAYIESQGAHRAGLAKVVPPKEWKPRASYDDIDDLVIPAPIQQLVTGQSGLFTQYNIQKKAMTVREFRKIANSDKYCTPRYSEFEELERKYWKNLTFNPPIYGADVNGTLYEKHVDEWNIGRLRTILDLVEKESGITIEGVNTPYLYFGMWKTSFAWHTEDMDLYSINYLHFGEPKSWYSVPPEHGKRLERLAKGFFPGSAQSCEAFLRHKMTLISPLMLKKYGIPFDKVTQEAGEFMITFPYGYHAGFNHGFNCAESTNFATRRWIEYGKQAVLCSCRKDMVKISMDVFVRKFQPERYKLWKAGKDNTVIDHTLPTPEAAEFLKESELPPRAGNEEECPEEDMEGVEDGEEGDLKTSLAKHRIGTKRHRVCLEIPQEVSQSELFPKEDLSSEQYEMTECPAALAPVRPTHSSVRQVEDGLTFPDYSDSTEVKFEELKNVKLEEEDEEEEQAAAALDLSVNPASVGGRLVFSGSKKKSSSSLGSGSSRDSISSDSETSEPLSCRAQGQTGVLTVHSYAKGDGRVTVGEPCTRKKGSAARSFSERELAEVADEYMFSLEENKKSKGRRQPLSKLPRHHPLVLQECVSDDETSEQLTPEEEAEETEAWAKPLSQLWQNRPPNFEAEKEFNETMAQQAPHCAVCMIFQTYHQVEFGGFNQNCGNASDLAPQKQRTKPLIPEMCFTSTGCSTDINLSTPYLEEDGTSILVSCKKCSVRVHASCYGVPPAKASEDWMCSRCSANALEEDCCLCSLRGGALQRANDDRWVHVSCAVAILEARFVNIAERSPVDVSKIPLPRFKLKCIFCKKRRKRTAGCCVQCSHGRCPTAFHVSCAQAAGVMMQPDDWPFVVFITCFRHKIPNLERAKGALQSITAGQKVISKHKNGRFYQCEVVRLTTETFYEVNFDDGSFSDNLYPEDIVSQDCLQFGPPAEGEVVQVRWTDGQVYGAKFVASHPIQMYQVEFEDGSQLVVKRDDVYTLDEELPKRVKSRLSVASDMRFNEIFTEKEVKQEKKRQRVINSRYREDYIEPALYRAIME
HP1b binding inh: HTS for Inhibitors of HP1-beta Chromodomain Interactions with Methylated Histone Tails; AlphaScreen HP1-beta / biotin-H3K9me3 peptide binding; Potency, µM (doses to about 114 µM), most hits filed as inhibitors; actives 0.56% (n = 390,000); AID 540317, 2011; also: nearly all actives have a fitted effect of over 70% in size
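HP1-beta protein (50 nM final) preincubated 30 min at room temperature with biotinylated H3(1-18)K9me3 peptide (50 nM) in PBS pH 7.4, 0.01% Tween-20, then compound added for 30 min. AlphaScreen streptavidin donor/nickel chelate acceptor beads (10 ug/mL final), 30 min dark, luminescence read.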
Large screens that a line does not name were inactive. Calls follow the shape of the dose curve; as a rule, active = well fitted curve in the direction sought with a large enough effect; inconclusive = small, poorly fitted or top-dose-only effect, or another doubt; inactive = no such curve, though single readings can be large; an effect the other way counts as inactive or inconclusive.

Cc1oc(-c2cccc(Cl)c2)nc1CS(=O)(=O)CC(=O)NC1CC1	G9a block 50.1µM
CCNc1nc(SC)nc(N(C#N)CC(=O)OC)n1	none
Cc1ccc(NC(=O)N2CCC(NC(=O)c3cccc(C)c3)CC2)cc1	GLS inh inconclusive, BAZ2B inh 50µM, G9a block 7.9µM, JMJD2A Tudor inh 40µM, HP1b binding inh inconclusive
O=C(CCCCCNC(=O)N1CCn2c1nc1ccccc12)NCc1ccccc1Cl	none
S=c1nc(-c2cc(Cl)cc(Cl)c2)[nH][nH]1	G9a block 22µM, JMJD2A Tudor inh 79µM
Cc1noc(C)c1C(=O)NNc1cc(Cl)ccc1Cl	G9a block 79.4µM
CC(=O)N1CCC(N(C(=O)Nc2ccc(C)c(C)c2)C2CCCC2)CC1	G9a block inconclusive
CC(=O)Nc1cccc(NC(=O)c2ccc(C(=O)Nc3cccc(NC(C)=O)c3)nc2)c1	none
O=C(/C=C\c1ccccc1)Oc1cccc2cccnc12	BAZ2B inh 40µM
CCc1ccc(C(=O)NC(=S)Nc2ccc(N3CCOCC3)cc2)cc1	BAZ2B inh 20µM, G9a block 6.3µM, JMJD2A Tudor inh inconclusive, HP1b binding inh inconclusive
Cc1cc(C)[n+](-c2ccc(Oc3ccccc3)c(S(=O)(=O)[O-])c2)[nH]1	G9a block inconclusive, JMJD2A Tudor inh 50µM (no result: GLS inh)
Cc1ccc(S(=O)(=O)/N=C2/NC(=O)/C(=C/c3ccccn3)S2)cc1	G9a block 56µM
O=C(O)c1ccc2c3c(ncnc13)-c1ccccc1C2=O	G9a block 1.4µM, JMJD2A Tudor inh inconclusive
CCOc1ccc(-n2c(SCC(=O)NCc3ccco3)nc3ccccc3c2=O)cc1	none
CCOC(=O)c1c(CSc2cccs2)n(C)c2cc(Br)c(O)c(CN(C)C)c12	BAZ2B inh 40µM, JMJD2A Tudor inh 63µM, HP1b binding inh inconclusive (no result: G9a block)
COc1ccc(Nc2c(-c3ccco3)nc3ccc(C)cn23)cc1	none
COc1cc2cccc(OC)c(=O)c2c(OC)c1OC	G9a block 50µM
CCn1c(CNC(C)=O)nnc1SCC(=O)c1ccc(Br)cc1	G9a block 11.2µM, JMJD2A Tudor inh 56.2µM
NC(=O)c1oc2ccc(Cl)cc2c1N	G9a block inconclusive
COc1n[nH]c(C(=O)NCc2ccccc2)c1[N+](=O)[O-]	G9a block 56µM
C[C@@H]1NC(=O)[C@H](CCCN=C(N)N)NC(=O)c2cc([N+](=O)[O-])cc(I)c2OCC[C@@H](C(N)=O)NC1=O	BAZ2B inh inconclusive, G9a block 32µM (no result: GLS inh, JMJD2A Tudor inh, HP1b binding inh)
CCOC(=S)SCC(=O)N1CCc2ccccc2C1C1C(=O)CC(C)(C)CC1=O (stereo not given)	BAZ2B inh inconclusive, G9a block inconclusive
COc1ccc(NC2CCCN(C(=O)CCOc3ccccc3)C2)cc1 (stereo not given)	BAZ2B inh 25µM, JMJD2A Tudor inh inconclusive (no result: G9a block)
CNC(=O)NC(=S)NC(=O)c1ccc(OC)cc1	JMJD2A Tudor inh 16µM
COc1ccc(-n2cnc3cc(NCc4cccs4)ccc32)cc1	BAZ2B inh 18µM, G9a block inconclusive, HP1b binding inh 40µM
CCC(C(=O)O)n1c2ccccc2c2cn[nH]c(=O)c21 (stereo not given)	G9a block 45µM
COCC(C)NC(=O)c1ccccc1OC(C)=O (stereo not given)	none
COc1ccc(S(=O)(=O)N2CCCOC2CNC(=O)C(=O)NCCc2ccco2)cc1OC (stereo not given)	none
Nc1nc(SCC(=O)Nc2cccnc2Cl)n[nH]1	GLS inh inconclusive, JMJD2A Tudor inh inconclusive
COc1ccc(OC)c(C(c2nnnn2CC2CCCO2)N2CCN(C)CC2)c1 (stereo not given)	BAZ2B inh 79µM, G9a block inconclusive
[O-]c1c[n+](-c2ccc(-[n+]3cc([O-])on3)cc2)no1	BAZ2B inh 50µM, JMJD2A Tudor inh inconclusive, HP1b binding inh inconclusive
CCOC(=O)C1=C(C)Nc2ncnn2C1c1ccc(N(C)C)cc1 (stereo not given)	G9a block inconclusive, JMJD2A Tudor inh inconclusive
Cc1c(C)c2c(c(C)c1O)CC[C@@](C)(CCC[C@H](C)CCC[C@H](C)CCCC(C)C)O2	none (no result: BAZ2B inh)
O=C(COc1ccc(C2SCCS2)cc1)NNC(=O)C(Cl)Cl	BAZ2B inh inconclusive
O=C(O)c1ccc(-c2nc(-c3ccc(Cl)cc3Cl)cs2)cc1	BAZ2B inh inconclusive, G9a block inconclusive
O=C(NC1CCCCC1)C(c1ccccc1)N(Cc1ccco1)C(=O)c1csnn1 (stereo not given)	none
Cc1ccc(-c2nn(CC(=O)O)c(=O)c3ccccc23)cc1	none
COc1cc(OC)c2c(-c3ccccc3)cc(C3CCCCC3)nc2c1	none (no result: BAZ2B inh, G9a block)
CC(C)n1nc(C(=O)NC2CCCCCC2)c2ccccc2c1=O	none
O=C(CN(C(=O)Cn1nnc(-c2ccc(F)cc2)n1)C1CCCC1)NC1CCCC1	none
CCOC(=O)C(=NC(C)CC)NNc1ccc(Br)cc1 (stereo not given)	BAZ2B inh inconclusive, G9a block 13µM, JMJD2A Tudor inh inconclusive
Cc1ccc(C(=O)NNc2c3ccccc3nc3ccccc23)cc1	BAZ2B inh inconclusive, G9a block 18µM
COc1ccc(C(C#N)=C2C=CC(=NO)C=C2)cc1	GLS inh inconclusive, BAZ2B inh 14µM, G9a block 2.2µM, JMJD2A Tudor inh 16µM, HP1b binding inh 40µM
O=C(c1ccco1)N1CCN(C(c2cccs2)c2nnnn2C2CCCC2)CC1 (stereo not given)	G9a block inconclusive
Oc1ccc2ccccc2c1C=Nc1ccc(Cl)cn1	G9a block 1.78µM, JMJD2A Tudor inh 25.1µM
Cc1ccc(C(C)C)cc1OCC(=O)NCCCn1ccnc1	none (no result: BAZ2B inh, G9a block)
CCOc1ccc(N2CC(O)Cn3c2nc2c3c(=O)n(CCCc3ccccc3)c(=O)n2C)cc1 (stereo not given)	G9a block 2.51µM
O=C(O)c1nccnc1C(=O)Nc1ccc(Cl)cn1	BAZ2B inh inconclusive, G9a block 44.7µM, JMJD2A Tudor inh inconclusive
